# Results from PubChem BioAssay AID602477 (National Center for Advancing Translational Sciences (NCATS), 2012).
# Inconclusive results are not listed. Activity calls are given as the source filed them. Calls come from the whole dose curve; as a rule, active = well fitted activation curve with a large enough effect; inconclusive = small, poorly fitted or top-dose-only effect; inactive = no such curve, though single readings can be large or run the other way.
# Experiment: FLuc inhibitory activity for the follow-up compounds in a cell-based assay to assess the activity of miR-21
# Details: HeLa miR-21-FLuc reporter, luciferase luminescence, 48 h; series mostly up to 38.3 µM
# From the text: NCGC Assay Overview: Firefly (Photinus pyralis) luciferase is one of the most commonly used transcriptional reporters. It is considered one of the more dynamically responsive reporters - that is, responsive to changes in reporter transcription - as it requires no post-translational modifications and is enzymatically active directly after protein synthesis (Wood, 1998). With no endogenous expression in mammalian cells and without the requirement of external excitation, it offers very little background signal, thus generally providing excellent signal to background for most assays. Previous profiling work to determine the prevalence of compounds that affect FLuc enzymatic activity (PubChem AID 411) identified that ~3% of the MLSMR library (then at ~72K) inhibited FLuc (Auld et al., 2008). […] Of the compounds identified in this profile that inhibited FLuc, 151 compounds were selected for further analysis, in an effort to better understand their mode of inhibiting FLuc. The assay described here was to determine the activity of the compounds in a cell-based firefly luciferase reporter gene assay originally designed to identify antagonists of miR-21. Compounds that inhibit miR-21 or compounds that stabilize FLuc intracellularly are identified as active compounds in the assay.
# NCGC Assay Protocol Summary: Reagents: In-house detection reagent: 300mM Tris-HCl, 300mM Trizma base, 300mM MgCl, 1% Triton-X100, 5mM DTT, 500uM Coenzyme A trilithium salt (Sigma #C3019),450uM ATP (Sigma #A7699), 1mM D-luciferin sodium salt monohydrate (Biosynth #L8240) HeLa cells stably expressing firefly luciferase (FLuc) under the control of a CMV promoter (upstream) and a miR-21 binding sequence directly downstream of the gene. These cells endogenously express miR-21. Control compounds used were two known firefly luciferase inhibitors (3-(5-(3-chlorophenyl)-1,2,4-oxadiazol-3-yl)benzoic acid and 5-(2-fluorophenyl)-3-phenyl-1,2,4-oxadiazole), and DMSO. Assay Summary: 6uL of HeLa miR-21-FLuc cells in assay buffer (DMEM, Invitrogen #21063-029; 10% FBS, HyClone #SH30071.03) were dispensed at 2000cells/well (3.3 x 10^5 cells/mL) into Greiner solid-white TC-treated 1536-well plates using a Multidrop Combi (Thermo Fisher Scientific). Plates were incubated for one hour at 37 degree Celsius, 95% humidity, 5% CO2. These assay plates were then treated with 23nL of compound or DMSO using a Kalypsys pin tool, which allows for delivery of a 12-point titration of each compound to the assay plate, with a final compound concentration ranging from approximately ~38uM to 0.2nM. Assay plates were then incubated for 48 hours. After incubation, plates were allowed to come to RT for one hour prior to delivery of 3uL of 3X luciferase detection reagent. After a 15 minute incubation to allow for cell lysis, luciferase activity was measured using a ViewLux CCD imager (PerkinElmer), with an average exposure time of 2-12 seconds.
row,Compound,Potency
1,Nc1ccc2nc(-c3ccccc3)sc2c1,63.4 nM (active)
2,Nc1cccc(-c2nc3ccc(N)cc3s2)c1,1790 nM (active)
3,CC(=O)Oc1ccc(C(=O)Nc2ccccc2C(=O)Nc2ccc(C(=O)O)cc2)cc1,inactive
4,Cc1ccc(C(=O)Nc2cccc(C(=O)O)c2)cc1S(=O)(=O)N1CCOCC1,12600 nM (active)
5,COc1cccc(-c2nc3ccccc3s2)c1,252 nM (active)
6,COc1ccc(Br)cc1C(=O)Nc1ccc(C(=O)O)cc1,7980 nM (active)
7,O=C(Nc1ccc(-c2nc3ccccc3s2)cc1)C1=COCCO1,10 nM (active)
8,Cc1ccc(C(=O)Nc2ccccc2C(=O)O)cc1S(=O)(=O)N1CCCCCC1,2830 nM (active)
9,CCCC(=O)Nc1nc2ccc(OCC)cc2s1,2830 nM (active)
10,Cc1ccc(C(=O)Nc2cccc(C(=O)O)c2)cc1S(=O)(=O)N1CCCC1,1000 nM (active)
11,O=C(Nc1ccccc1C(=O)O)c1cc(S(=O)(=O)Nc2cccc(F)c2)ccc1Cl,inactive
12,COc1ccc(CC(=O)Nc2ccc(-c3nc4ccccc4s3)c(C)c2)cc1,14200 nM (active)
13,O=C(Nc1ccccc1C(=O)O)c1cccc(NC(=O)c2ccccc2Br)c1,inactive
14,CCc1noc(C)c1C(=O)Nc1nc2ccc(OC)cc2s1,12600 nM (active)
15,Cc1cccc(C(=O)Nc2ccccc2C(=O)Nc2ccc(C(=O)O)cc2)c1,15900 nM (active)
16,COc1ccc2nc(NC(=O)c3ccco3)sc2c1,100 nM (active)
17,O=C(O)c1cccc(NC(=O)c2cccc(S(=O)(=O)N3CCc4ccccc4C3)c2)c1,inactive
18,NC(=O)Cc1ccc2sc(-c3ccccc3)nc2c1,1260 nM (active)
19,CCn1c(C)nc2cc(-c3nc4n(n3)Cc3ccccc3-4)ccc21,100 nM (active)
20,CCOc1ccc(C(=O)Nc2cccc(C(=O)O)c2)cc1Cl,356 nM (active)

row,Compound,Potency
1,CN=c1scc(-c2ccccc2F)n1/N=C/c1ccc[nH]1,inactive
2,O=C(O)c1ccc(NC(=O)c2cc(S(=O)(=O)N3CCCCC3)c(Cl)cc2Cl)cc1,inactive
3,Nc1ccc2nc(-c3ccc(O)cc3)sc2c1,400 nM (active)
4,O=C(Nc1ccccc1C(=O)O)c1cccc(S(=O)(=O)Nc2ccc(Br)cc2)c1,inactive
5,Cc1c(C)c2ccc(OCC(=O)Nc3ccccn3)c(C)c2oc1=O,5.6 nM (active)
6,CC(C)CC(=O)Nc1cccc(C(=O)Nc2ccccc2C(=O)O)c1,inactive
7,Cc1ccc(C(=O)Nc2cccc(C(=O)O)c2)cc1S(=O)(=O)N1CCCCC1,565 nM (active)
8,Nc1ccc(-c2nc3ccc(C(=O)O)cc3s2)cc1,14.2 nM (active)
9,O=C(Nc1ccccc1C(=O)O)c1ccc(NC(=O)C2CCCO2)cc1 (stereo not given),inactive
10,O=S(=O)(c1ccc(-c2nc3ccccc3s2)cc1)N1CCCC1,2000 nM (active)
11,O=C(O)c1cccc(NC(=O)c2cccc(S(=O)(=O)N3CCc4ccccc43)c2)c1,inactive
12,Cc1ccc(S(=O)(=O)N2CCOCC2)cc1C(=O)Nc1ccccc1C(=O)O,inactive
13,COc1ccc2nc(NC(=O)c3ccc([N+](=O)[O-])o3)sc2c1,4490 nM (active)
14,Cc1ccc2nc(-c3ccc(N)cc3)sc2c1,35.6 nM (active)
15,Nc1ccccc1C(=O)Nc1cccc(C(=O)O)c1,11300 nM (active)
16,Cc1ccc(C(=O)Nc2ccc(C(=O)O)cc2)cc1S(=O)(=O)Nc1ccccc1,inactive
17,CC(=O)Oc1ccc(C(=O)Nc2ccccc2C(=O)Nc2cccc(C(=O)O)c2)cc1,inactive
18,COc1cc(OC)cc(C(=O)Nc2ccc(-c3nc4ccccc4s3)c(C)c2)c1,11300 nM (active)
19,O=C(Nc1cccc(-c2nc3ccccc3s2)c1)c1cc(-n2cnnc2)ccc1Cl,4490 nM (active)
20,CN(C)c1cccc(C(=O)Nc2ccc(-c3nc4ccccc4s3)cc2)c1,503 nM (active)
